# Laboratory results reported in PubChem BioAssay (EPA / NIEHS).
# The source made the active and inactive calls. Rule for the calls: active = hit-call score of the fitted dose curve at least 0.9, where 1 is the maximum; inactive = score below 0.9.
# Read-out: Secreted IgG (sIgG), gene 3500
# Test: BSK_BT_sIgG: BioMAP Diversity Plus: BT Assay for Secreted IgG (sIgG) Biomarker Activity (AID 2284226)
# Conditions: primary human B cells with PBMC
# Method: BSK_BT is a cell-based, multiplexed-readout assay that uses B cell and peripheral blood mononuclear cells, a human vascular primary cell co-culture, with measurements taken at 24 hours after chemical dosing in a microplate: 96-well plate.BSK_BT_sIgG is an assay component measured in the BSK_BT assay. It measures secreted IgG related to regulation of gene expression using ELISA technology.Data from the assay component BSK_BT_sIgG was analyzed at the endpoint, BSK_BT_sIgG, in the positive analysis fitting direction relative to DMSO as the negative control and baseline of activity. Using a type of cytokine quantitation reporter, gain or loss-of-signal activity can be used to understand protein changes. To generalize the intended target to other relatable targets, this assay endpoint is annotated to the 'immunoglobulin' intended target family, where the subfamily is 'IgG'.
# The levels of cell surface (or secreted, indicated by the prefix "s") biomarker endpoints were measured by ELISA. Overt cytotoxicity to cells in confluent adherent cultures (all systems other than the BT system) was assessed by measuring total protein levels using sulforhodamine B (SRB) staining in parallel cultures at the time of biomarker measurements, indicated as SRB endpoints. For proliferation assays for adherent cell types, individual cell types are cultured at sub-confluence and relative cell numbers quantified by SRB staining at time points optimized for each system (48 h: 3C and CASM3C systems; 72 h: BT and HDF3CGF systems; 96 h: SAg system). SRB was performed by staining cells with 0.1% SRB after fixation with 10% TCA and reading wells at 560 nm.Viability and proliferation of PBMC (T cells) was quantified by Alamar Blue reduction for the SAg and BT systems. For PBMC viability (referred to as PBMC Cytotoxicity within the assay endpoint names), cells were plated (75,000/well in a 96-well plate) and then chemical samples added for 1 h before addition of activators, SEB and TSST-1 (20 ng/mL final concentration each). Cells were incubated for 90 h. Then, Alamar Blue (20 uL/well) (Invitrogen, Cat DAL1100) was added for 6 h, and the plates were read with a fluorescence microplate reader at 546/580 nm (excitation/emission). For PBMC proliferation, cells were plated and activated as above but incubated for only 16 h prior to addition of Alamar Blue. Plates were read after 6 h.
SMILES,outcome,AC50
CCOc1nc(F)cc2nc(S(=O)(=O)Nc3c(Cl)cccc3C(=O)OC)nn12,inactive,–
CCCCNc1ccc(NCCCC)c2c1C(=O)c1ccccc1C2=O,inactive,–
S=C(NC1CCCCC1)NC1CCCCC1,–,20 µM (active)
O=C(Nc1ccccc1SSc1ccccc1NC(=O)c1ccccc1)c1ccccc1,–,4.59 µM (active)
CC(C)(c1cc(Br)c(OCCO)c(Br)c1)c1cc(Br)c(OCCO)c(Br)c1,–,8.71 µM (active)
CCCCC(CC)COC(=O)c1ccccc1O (configuration not stated),–,7.14 µM (active)
COCc1c(C(C)C)nc(C(C)C)c(/C=C/[C@@H](O)C[C@@H](O)CC(=O)O)c1-c1ccc(F)cc1,–,0.0231 µM (active)
C=CC=CC=CCCCCC,–,7.13 µM (active)
CC1OC1C1CCC2(C)OC2C1 (configuration not stated),inactive,–
c1ccc2c(c1)ccc1cc3c(ccc4ccccc43)cc12,inactive,–
CCCCC/C=C\C/C=C\CCCCCCCC(=O)OC,–,20 µM (active)
O=Nc1ccc(O)cc1,inactive,–
O=C(Cl)c1cc(C(=O)Cl)cc(C(=O)Cl)c1,–,14.6 µM (active)
C=CCOc1c(Br)cc(Br)cc1Br,inactive,–
COc1ccc2nc(N)sc2c1,inactive,–
C#CC1(O)CC[C@H]2[C@@H]3CCC4=CCCC[C@@H]4[C@H]3CC[C@@]21C (some centres not stated),–,10.7 µM (active)
c1ccc2c(c1)ccc1ncccc12,inactive,–
CCO[Si](CCCN=C=O)(OCC)OCC,inactive,–
C=CCOCC(O)CCl (configuration not stated),–,20 µM (active)
c1ccc(-c2ccccn2)nc1,–,20 µM (active)
N#[N+]c1ccc2c(S(=O)(=O)[O-])cccc2c1O,inactive,–
CCCCCCCCc1ccc(Nc2ccc(CCCCCCCC)cc2)cc1,inactive,–
C=CC(=O)OCC(Br)CBr (configuration not stated),–,7.95 µM (active)
C/C=C\C/C=C/CCCCCCCCOC(C)=O,–,17 µM (active)
O=c1c2ccccc2oc2ccccc12,–,11.7 µM (active)
CC(C)C(=O)C(C)C,inactive,–
CCCCCCCCCCCCCCCC[N+](C)(C)CC,–,0.0956 µM (active)
